# Data: PubChem BioAssay (EPA / NIEHS)
# Inconclusive results are not listed. The source made the active and inactive calls. How the source made its calls: active means hit-call score of the fitted dose curve at least 0.9, where 1 is the maximum; inconclusive means response in the unintended direction; inactive means score below 0.9. Peptide text beside a SMILES is read from it.
# Assay: ACEA_ER_80hr: ACEA Biosciences xCELLigence Real-Time Cell Analysis on Estrogen Receptor Agonism for Proliferation (AID 2282667)
# Conditions: T47D proliferation, impedance (xCELLigence), 80 h
# Procedure: ACEA_ER is a cell-based, single-readout assay that uses T47D, a human breast cell line, with measurements taken at 80 hours after chemical dosing in a 96-well plate, although TO2 (mc0.srcf) used a 384-well plate. Differences in plate size can be ignored given data normalization.ACEA_ER_80hr is one of two assay component(s) measured or calculated from the ACEA_ER assay. It is designed to make measurements of real-time cell-growth kinetics, a form of growth reporter, as detected with electrical impedance signals by Real-Time Cell Electrode Sensor (RT-CES) technology.Data from the assay component ACEA_ER_80hr was analyzed into 1 assay endpoint. This assay endpoint, ACEA_ER_80hr_Positive, was analyzed in the positive analysis fitting direction relative to DMSO as the negative control and baseline of activity. Using a type of growth reporter, measures of the cells for gain-of-signal activity can be used to understand the signaling at the pathway-level as they relate to the gene ESR1. Furthermore, this assay endpoint can be referred to as a primary readout, because this assay has produced multiple assay endpoints where this one serves a signaling function. To generalize the intended target to other relatable targets, this assay endpoint is annotated to the nuclear receptor intended target family, where the subfamily is steroidal.
# The xCELLigence system Multi-E-Plate stations were used to measure the time-dependent response to chemicals. Each compound was tested in an eight-point, 1:4 serial dilution series starting at a maximum final concentration of 100 uM. A maximum starting concentration of 0.5% DMSO was present in the 100 uM chemical samples and was diluted along with the test article dilution series. The screen was performed in biological duplicate using two separate, 96-well, E-Plates 96 for each dilution series (n = 2). Positive controls (MG132 and E2) and a negative control (assay media) were tested in quadruplicate on each testing plate. […] Reference compounds were tested with 8 concentrations with 1:5 serial dilutions. All screening was carried out by ACEA Biosciences, Inc. (San Diego, CA). T-47D cells purchased from ATCC were maintained in RPMI1640 media supplemented with 10% characterized fetal bovine serum (FBS). […] Cells were then detached and seeded in E-Plates 96 in assay medium. After overnight monitoring of growth once every hour, compounds were added to […] cells and remained in the medium until the end of the experiment. Cellular responses were then recorded once every 5 min for the first 5 h, and once every hour for an additional 100 h.
SMILES,outcome,AC50
O=C1CCCN1C1CCCCC1,inactive,–
CCCCCCO,inactive,–
CCCCOCC(C)O (stereo not given),–,129 nM (active)
Oc1c(Cl)cc(Cl)c(Cl)c1Cl,–,10500 nM (active)
CC(CC(C)C)=NO,inactive,–
C[Si](C)(C)N[Si](C)(C)C,inactive,–
COCC(=O)O,inactive,–
CCN1CN(CC)CN(CC)C1,inactive,–
Clc1cc(Cl)c(Cl)c(Cl)c1Cl,inactive,–
O=C(O)/C=C/c1ccccc1,–,2060 nM (active)
CCc1cccc(C)c1N(C(=O)CS(=O)(=O)O)C(C)COC (stereo not given),inactive,–
Cc1c(Cl)cccc1Cl,inactive,–
CC=CC(=O)OCC(C)C,inactive,–
CC(C)(O)Cc1ccccc1,inactive,–
CCOC(=O)C1=NN(c2ccc(Cl)cc2Cl)C(C)(C(=O)OCC)C1 (stereo not given),inactive,–
O=C(O[C@@H]1Cc2c(O)cc(O)cc2O[C@@H]1c1cc(O)c(O)c(O)c1)c1cc(O)c(O)c(O)c1,inactive,–
CCC(C)C(=O)OCCc1ccccc1 (stereo not given),–,1680 nM (active)
C=CCCCCCCCCC=O,inactive,–
C=C(C)OC(C)=O,inactive,–
CC(=O)OCCc1ccccc1,inactive,–

SMILES,outcome,AC50
N#CC1(N)CCCCC1,inactive,–
COC(=O)[C@H](Cc1ccccc1)NC(=O)[C@@H](N)CC(=O)O (H-Asp-Phe-OMe),inactive,–
CC/C=C\C/C=C\C/C=C\CCCCCCCC(=O)OC,inactive,–
C=CC(=O)OCCCCCCCC(C)C,inactive,–
c1ccc2c(c1)[nH]c1ccccc12,inactive,–
Nc1ccc(C(=O)OCCCOC(=O)c2ccc(N)cc2)cc1,inactive,–
CCCCCCOC(=O)CCCCC(=O)OCCCCCC,inactive,–
CCCCCCCCC(CO)CCCCCC (stereo not given),inactive,–
CC(=O)/C=C/C1C(C)=CCCC1(C)C (stereo not given),inactive,–
Cc1cc(C)c(C=O)c(C)c1,inactive,–
COC(=O)c1ccc(C(=O)OC)c(C(=O)OC)c1,inactive,–
CCCCCCCCCCCC(C)=O,inactive,–
N#Cc1ccc(C(c2ccc(C#N)cc2)n2cncn2)cc1,inactive,–
CCC[Si](OC)(OC)OC,inactive,–
Cc1ccc([N+](=O)[O-])cc1N,inactive,–
CCCC(C)C(=O)OCC (stereo not given),inactive,–
NC(=O)Nc1ccccc1,inactive,–
O=C(Cl)c1c(Cl)c(Cl)c(C(=O)Cl)c(Cl)c1Cl,inactive,–
Nc1ncnc2nc[nH]c12,inactive,–
CC(=O)c1ccccc1O,inactive,–
